Screening results (PubChem)
TWEAK Fn14 block: blocks TWEAK-Fn14 interaction in a reporter cell assay | TWEAK-stimulated Fn14 reporter cells, luciferase luminescence, 8 h | inhibition, % at 10 µM | 360,000 tested, 2% active; in the data active = inhibition above about 50%
EWS-Fli block: inhibitors of EWS/Fli oncoprotein transcriptional activity. A673 NR0B1-luciferase reporter, viability-normalised. 350,000 tested, 0.67% active. inhibition, % at 12.6 µM. AID 651661;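 active = mean inhibition of at least 50% after viability correction, with every replicate also passing that limit; inconclusive = mean reaches 50% but only one of two replicates passes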;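 note: firefly luciferase signal divided by Alamar Blue viability fluorescence both relative to DMSO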
LGR2 antag: Drosophila LGR2 receptor signaling inhibition; HEK293 LGR2, CRE-luciferase, bursicon-stimulated, 4 h; inhibition, % at 9.99 µM; 380,000 tested, 0.35% active; AID 720647;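 active = drop in luminescence signal, shown as inhibition above about 50% in the replicate tests, limit read from the data, passing the limit was not always enough; inconclusive = probably only some replicates passing the limit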;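 note: agonist challenge used bursicon conditioned medium at about half maximal strength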
PAX8 reporter: lowers PAX8-driven luciferase in RMG-I cells | inhibition, % at 12.6 µM | 360,000 tested, 1.2% active | RMG-I TPO-luciferase reporter, SteadyGlo, 24 h;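 active = mean replicate inhibition at least 60% with every replicate also reaching 60%; inconclusive = only one of the two criteria is met; inactive = mean below 60% and not all replicates reaching 60%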;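 note: luciferase light reporting Pax8 driven TPO promoter activity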
TROY signal inh: TROY signaling inhibition; Q293 LMP1-TROYcd NF-kB luciferase reporter, 4 h; inhibition, % at 10 µM; 360,000 tested, 0.98% active; AID 1347056;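 active = compounds whose plate-normalised and pattern-corrected inhibition of the luciferase reporter signal at the single screening dose is 50% or more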
EBV LMP1 NFkB: Epstein-Barr LMP1 NF-kappaB reporter inhibition. LMP1-induced NF-kappaB luciferase reporter cells, luminescence. inhibition, % at 12.5 µM. 350,000 tested, 0.69% active. AID 504558; in the data active = inhibition above about 41%; inconclusive = no clear call, values can overlap the other calls
Hits are given with their value; . = inactive; ? = inconclusive; / = no result shown. Only some compounds are listed: those with a hit (about 3.1% of all), similar ones and a draw of the others.

SMILES	TWEAK Fn14 block	EWS-Fli block	LGR2 antag	PAX8 reporter	TROY signal inh	EBV LMP1 NFkB
O=C(Nc1nc(-c2ccccn2)cs1)C1CC(=O)N(c2ccc3c(c2)OCCO3)C1 (stereo unspecified)	70	.	.	.	.	.
Cc1ccc(S(=O)(=O)N[C@H]2CC[C@H](CCNC(=O)C3CC3)O[C@H]2CO)cc1	/	.	.	/	/	/
CCCN1[C@H](C(=O)OC)[C@@H](CO)[C@@H]2Cn3c(ccc(-c4ccncc4)c3=O)[C@@H]21	/	.	.	/	/	/
Cc1noc(C)c1NC(=O)Nc1ccc2c(c1)C(=O)N([C@H](C)CO)C[C@@H](C)[C@@H](CN(C)C)OCCCC[C@@H](C)O2	/	.	.	.	/	/
Cc1ccc(S(=O)(=O)N(C(=O)c2ccncc2)c2ccc(OC(=O)c3ccncc3)cc2)cc1	.	/	.	.	.	.
C[C@H]1CN([C@@H](C)CO)C(=O)c2cccc(NC(=O)Nc3ccc(F)cc3)c2O[C@@H]1CN(C)Cc1ccc(C(=O)Nc2ccccc2N)cc1	/	.	.	.	/	/
COc1cc(NC(=O)COc2cc(O)c3c(c2)OC(C)(C)CC3=O)cc(OC)c1OC	78	.	.	/	.	.
O=C(CSc1nnc(-c2ccccc2O)n1Cc1ccccc1)NNC(=O)c1ccccc1O	.	/	.	.	.	.
C=CCn1c(-c2ccc(OC)cc2)csc1=Nc1c(C)n(C)n(-c2ccccc2)c1=O	.	/	/	/	.	42
COCCNC(=O)NC12CC3(C)CC(C)(CC(C)(C3)C1)C2	.	.	.	.	.	57
Cn1cc([N+](=O)[O-])c(C(=O)Nc2cc(Oc3ccccc3)cc([N+](=O)[O-])c2)n1	.	54	.	/	.	.
Cc1nc2ccc(N)cc2c(=O)n1Cc1ccc(Cl)cc1	.	/	/	/	.	.
Cc1ccc(C2=NN=C(NC(=O)CSc3nnc4c5ccccc5n(C)c4n3)SC2)cc1	.	/	/	/	.	.
CC(=O)c1c(C)[nH]c(C(=O)Nc2cccc(C)n2)c1C	52.7	.	.	.	.	.
Cc1noc(C)c1S(=O)(=O)Nc1cccc2c1O[C@@H](CN(C)C(=O)Nc1ccc(F)cc1)[C@@H](C)CN([C@@H](C)CO)C2=O	/	.	.	/	/	/
CC(=O)N(C)C[C@H]1Oc2ncc(-c3cccc(C#N)c3)cc2C(=O)N([C@@H](C)CO)C[C@@H]1C	/	.	.	.	/	/
Cc1cc(NC(=O)c2ccc(NC(=O)C3CC3)cc2)no1	.	.	.	.	.	.
Clc1ccc(-c2csc3ncnc(N4CCc5ccccc5C4)c23)cc1	78	/	.	.	55	.
Cc1ccc(NS(=O)(=O)c2cc([N+](=O)[O-])ccc2NNC(=S)Nc2cc(C)ccc2C)c(C)c1	68	/	.	?	53	.
CC(=O)N1CCc2c(sc(NC(=O)c3ccc([N+](=O)[O-])o3)c2C#N)C1	.	.	.	96	.	.
COc1ccc(NC(=O)c2ccc(F)cc2)cc1S(=O)(=O)Nc1cc(C)ccc1Br	60	/	.	.	.	.
CCOC(=O)c1ccc(NC(=O)c2c(NC(=O)CCC(=O)O)sc3c2CCCCC3)cc1	74	.	.	.	.	.
COc1ccccc1/C=C/C=C1\Oc2c(ccc(O)c2CN(C)C)C1=O	.	.	.	.	.	.
COc1cccc(C(=O)N2CCN(c3nc4cc(C)cc(C)c4cc3C#N)CC2)c1	.	.	.	.	.	57
C/C=C/c1ccc([C@@H]2[C@H]3CN(C(=O)Nc4ccccc4F)CC(=O)N3[C@H]2CO)cc1	/	.	.	.	/	/
N#C/C(=C\c1ccc(Sc2ccccc2)o1)c1nc2ccccc2[nH]1	.	.	.	.	.	.
CC(C)C(Cl)=NOC(=O)Nc1ccc(S(N)(=O)=O)cc1	56	.	.	.	.	.
COc1ccc(NC(=O)N(C)C[C@@H]2OCCCC[C@H](C)Oc3ccc(NS(=O)(=O)c4ccc(OC)cc4)cc3C(=O)N([C@H](C)CO)C[C@@H]2C)cc1	/	.	.	.	/	/
O=C(Nc1ccccc1C(=O)N1CCCCC1)c1cccc(S(=O)(=O)N2CCOCC2)c1	60	/	/	/	/	.
O=C(Nc1nc(-c2ccccn2)cs1)c1ccc(F)c(S(=O)(=O)N2CCOCC2)c1	.	.	.	84	.	.
